The source made the active and inactive calls. Entries that show only a call come without a potency. Calls follow the shape of the dose curve; as a rule, active = well fitted curve in the direction sought with a large enough effect in the repeat runs; inconclusive = weak or mixed curves; inactive = flat fitted curve, though single readings scatter.
Assay: qHTS assay to test for compound auto fluorescence at 590 nm (red) in HEK293 cell free culture (AID 720683)
Conditions: cell-free medium autofluorescence, Ex540/Em590 red; series mostly up to 91.3 µM
Source text: U.S. Tox21 Program National Center for Advancing Translational Sciences [NCATS] NIH Chemical Genomics Center [NCGC] U.S. Environmental Protection Agency [EPA] National Institutes of Environmental Health Sciences [NIEHS] National Toxicology Program [NTP] U.S. Food and Drug Administration [FDA] Tox21 Assay Overview: Compound auto fluorescence often interferes with screening of the compound library against various biological targets and signaling pathways. Some of these compounds may have fluorophoric properties. Such properties may interfere with the assay outputs resulting in false positives and/or negatives. To decrease such complications and ensure the compound activities are relevant in terms of biological response, the Tox21 10K compound library was screened for auto fluorescence. From the fluorophores used as reporter signals in our screening assays, the auto fluorescence equivalencies of compounds against three fluorophores have been evaluated: Triamterene, Fluorescein and Rose Bengal sodium for blue, green and red fluorescence, respectively. The fluorescence intensities were measured using Excitation/Emission wavelengths at 405/460nm, 485/535nm and 540/590nm for blue, green and red labels, respectively. This assay includes the red fluorescence data.
Tox21 Assay Protocol Summary: 5 uL of culture medium (DMEM containing 10% FBS) per well was dispensed into black wall/clear bottom 1536-well plates using a Multidrop Combi Dispenser (ThermoFisher Scientific, Waltham, MA). After 23 nL compound or DMSO vehicle was transferred into assay plate by a pintool work station (Kalypsys, San Diego, CA), fluorescence intensities in the assay plates were measured by an Envision (PerkinElmer, Shelton, CT) plate reader using three labels for measuring blue, green and red fluorescence at […] 460, 535 and 590nm respectively.

SMILES | Potency | fluorescence, % of fluorescent control
Brc1ccccc1-c1ccccc1 | inactive | 
COC(=O)C1=C(C)NC(C)=C(C(=O)OCCCN2CCC(c3ccccc3)(c3ccccc3)CC2)C1c1cccc([N+](=O)[O-])c1 (stereo not given) | inactive | 
Cc1ccc2ccc3cccc4ccc1c2c34 | inactive | 
COCC(=O)O[C@]1(CCN(C)CCCc2nc3ccccc3[nH]2)CCc2cc(F)ccc2[C@@H]1C(C)C | inactive | 
CC(C)(c1cc(Br)c(OCCO)c(Br)c1)c1cc(Br)c(OCCO)c(Br)c1 | inactive | 
CN(C)c1ccc(N=NS(=O)(=O)O)cc1 | inactive | 
CCCCCCCOC(=O)c1ccc(O)cc1 | inactive | 
Oc1ccc(-c2ccccc2)c(Cl)c1 | inactive | 
CCN(CC)CCNc1ccc(CO)c2sc3ccccc3c(=O)c12 | inactive | 
NCCCC(O)(P(=O)(O)O)P(=O)(O)O | inactive | 
O=C(O)CCCCCCC(=O)O | inactive | 
c1cc2c3c(c1)ccc1cccc(c13)C2 | inactive | 
Cn1cnc2ncnc(N)c21 | inactive | 
O=C1C=CC(=O)N1c1ccccc1 | inactive | 
c1ccc(Nc2cccc3ccccc23)cc1 | inactive | 
CN(C)CCCN1c2ccccc2Sc2ccc(C(F)(F)F)cc21 | inactive | 
CCCCCCCC/C=C\CCCCCCCC(=O)N(C)CC(=O)O | inactive | 
Clc1ccc(C(Cn2ccnc2)OCc2ccsc2Cl)c(Cl)c1 (stereo not given) | inactive | 
COc1ccc2sc(C(=O)Nc3nnn[nH]3)c(OC(C)C)c2c1 | inactive | 
CN(Cc1cc(Br)cc(Br)c1N)C1CCCCC1 | inactive | 

SMILES | Potency | fluorescence, % of fluorescent control
CNCC[C@H](Oc1cccc2ccccc12)c1cccs1 | inactive | 
O=C(Nc1ccc(Cl)c(Cl)c1)c1cc(Cl)cc(Cl)c1O | inactive | 
CCN(CC)CCSC(=O)C(c1ccccc1)c1ccccc1 | inactive | 
Cc1nc(Nc2ncc(C(=O)Nc3c(C)cccc3Cl)s2)cc(N2CCN(CCO)CC2)n1 | inactive | 
CNC(=O)c1cc(Oc2ccc(NC(=O)Nc3ccc(Cl)c(C(F)(F)F)c3)cc2)ccn1 | inactive | 
C=CC(C)(CCC=C(C)C)OC(=O)/C=C/c1ccccc1 (stereo not given) | inactive | 
N#CSCSc1nc2ccccc2s1 | inactive | 
CCN(CC)CCOc1ccc(C(O)(Cc2ccc(Cl)cc2)c2ccc(C)cc2)cc1 (stereo not given) | inactive | 
C=CCCCCCCC=C | inactive | 
Oc1ccc(-c2ccc(O)cc2)cc1 | inactive | 
O=C(Nc1ccc(Cl)cc1)Nc1ccc(Cl)c(C(F)(F)F)c1 | inactive | 
NC(=O)c1ccccc1N | inactive | 
O=C1OC(OC(=O)c2cccnc2Nc2cccc(C(F)(F)F)c2)c2ccccc21 (stereo not given) | inactive | 
CCCCNc1c(C(=O)OCC)c(C)nc2c1cnn2CC | inactive | 
C=C(C)C(=O)OCCC[Si](Cl)(Cl)Cl | inactive | 
CC(C)OC(=O)c1cc(C(=O)OC(C)C)cc([N+](=O)[O-])c1 | inactive | 
CCC(C)(C)c1cc(O)c(C(C)(C)CC)cc1O | inactive | 
O=C(NO)c1ccccc1 | inactive | 
CC(O)C#CC(C)O (stereo not given) | inactive | 
S=C(SSSSSSC(=S)N1CCCCC1)N1CCCCC1 |  | 0.0303% [at 18.6 µM] (inactive)
